Compound activity deposited in PubChem by National Center for Advancing Translational Sciences (NCATS).
Most compounds without a hit are left out; they make up all but 21% or so of the library.
Cycloheximide cs = Cycloheximide Counterscreen for Small Molecule Inhibitors of Shiga Toxin; hit rate 12% among 300,000; max response, %; AID 2314, 2010; cell reporter, cycloheximide protein synthesis inhibition counterscreen; in the data active means max response mostly above about 13%, no sharp cut-off; inactive means mostly below about 14%; further: read at 38.3 µM for the half of the compounds with a filed dose; 0% is about no effect
Pf growth 96h = Primary qHTS for delayed death inhibitors of the malarial parasite plastid, 96 hour incubation; P. falciparum luciferase reporter growth, 96 h; Potency, µM (highest dose often 28.7 µM), inactives show at the highest dose activity change, negative = inhibition, actives largely listed as inhibitors; hit rate 6.9% among 320,000; further: potency means the concentration at half of the fitted maximal effect; on the % scale 0 is the no-effect control and ±100 the full control effect
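Cell-based qHTS: luciferase-tagged P. falciparum in erythrocytes (2% hematocrit, 0.05% parasitemia final) incubated with compounds for 96 hours, 37 C, 5% CO2; luciferase detection reagent then added and luminescence measured.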
Pf growth 48h = Primary qHTS for delayed death inhibitors of the malarial parasite plastid, 48 hour incubation | P. falciparum luciferase growth in erythrocytes, 48 h | Potency, µM (titrated, usually from 28.7 µM), for inactives: at the top dose activity change, negative = inhibition, actives largely listed as inhibitors | hit rate 5.9% among 310,000; further: potency means the concentration at half of the fitted maximal effect; on the % scale 0 is the no-effect control and ±100 the full control effect
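Cell-based growth assay: transgenic P. falciparum expressing firefly luciferase, cultured in red cells within RPMI 1640 containing 0.5% w/v Albumax, 24 mM bicarbonate and gentamycin. A drop in luciferase activity indicates inhibition.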
Shiga toxin inh = A qHTS for Small Molecule Inhibitors of Shiga Toxin. inhibition, % at 38.7 µM. Vero cells, Shiga toxin protein synthesis inhibition reporter. AID 2315, 2010. hit rate 9.2% among 290,000; in the data active means inhibition mostly above about 28%, no sharp cut-off; inactive means mostly below about 43%; further: 0% is about no effect
HCV inh = qHTS Assay for Inhibitors of Hepatitis C Virus (HCV) | Huh7.5.1 HCVcc-Cre infection, luciferase reporter, 44 h | Potency, µM (doses to about 41.8 µM), for the others: at the top dose activity change, negative = inhibition, hits mostly inhibitors | hit rate 3.4% among 340,000; further: potency means the concentration at half of the fitted maximal effect; on the % scale 0 is the no-effect control and ±100 the full control effect
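Seed cells (1,000/well) for 4 h; treat with compound and infect with HCVcc-Cre, moi about 0.5. Incubate 44 h, then detect luciferase activity.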
AMA1-RON2 inh = qHTS for Inhibitors of AMA1-RON; Towards Development of Antimalarial Drug Lead: Primary Screen | AlphaScreen AMA1-biotinylated RON2 peptide binding | Potency, µM (top dose mostly 58.2 µM), inactives show at the highest dose activity change, negative = inhibition, actives largely listed as inhibitors | hit rate 0.2% among 360,000 | AID 720542, 2013;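 further: potency means the concentration at half of the fitted maximal effect; 0% = vehicle wells and -100% = peptide control; nearly all actives have a fitted effect of over 45% in size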
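AMA1 (3D7) with his tag at 25 nM final met compounds first, then biotinylated RON2 peptide at 25 nM; detection used donor plus acceptor beads, 10 µg/mL apiece, read by AlphaScreen after 30 min at room temperature.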
The depositor's hits bear a star; ? = inconclusive; . = not tested or not shown; [ ] = remark or other dose. Unless noted, the call rests on the fitted dose curve; in most records, active means well fitted curve in the direction sought with a large enough effect; inconclusive means small, poorly fitted or top-dose-only effect, or another doubt; inactive means no such curve, though single readings can be large; an effect the other way counts as inactive or inconclusive.

SMILES | Cycloheximide cs | Pf growth 96h | Pf growth 48h | Shiga toxin inh | HCV inh | AMA1-RON2 inh
O=C(COc1ccc(C(=O)c2ccccc2)cc1)NC1CCCCC1 | -1 | 44% | 9% | 18 | 22% | 0%
COc1cc(OC)cc(C(=O)N2CCN(S(=O)(=O)c3ccc(Cl)s3)CC2)c1 | . | ? | ? | . | 5% | 2%
O=c1c2ccccc2nc(/C=C/c2ccc3c(c2)OCO3)n1-c1ccccc1 | -2 | 10µM* | ? | 9 | ? | -26%
CC[n+]1c(/C=C(\C)OC)sc2ccccc21 | 1 | -29% | 34% | -3 | 1% | -5%
CC(C)(C)NC(=O)c1ccc2c(c1)C(=O)N(C1CCCCC1)C2=O | 48* | 20% | 4% | 80* | ? | -4%
Cc1occc1-c1nnc(SCC(=O)NCCc2ccccc2)n1C(C)c1ccccc1 (stereo not given) | 12 | 8.3µM* | ? | 44 | -22% | 0%
O=C(CCCCC(=O)NN=Cc1ccc2c(c1)CCC2)NN=Cc1ccc2c(c1)CCC2 | . | . | . | . | . | 43%
N#CCN1CCN(CC(=O)Nc2ccc(OCc3ccccc3)cc2)CC1 | 23* | ? | 19% | -22 | -24% | 14%
Cc1ccc(N2Cc3ccccc3C2=N)cc1[N+](=O)[O-] | 1 | 13% | -2% | -4 | 13% | -7%
Oc1ccc(Br)cc1CN1CCCCCCC1 | -1 | . | 1.7µM* | 4 | 4% | -25%
Cc1cc(C)c(NN=c2c(=O)c3ccccc3c2=O)c(C)c1 | 30* | 28% | . | 7 | -2% | -6%
CCN1CCN(C(=S)Nc2cc(S(=O)(=O)N(CC)CC)ccc2C)CC1 | 0 | 1% | 0% | 7 | -26% | 0%
CCC(C)(C)n1nnnc1C(c1cc2cccc(C)c2[nH]c1=O)N1CCCC1 (stereo not given) | 1 | -8% | ? | -4 | ? | 8%
Cc1ccc(-c2cc3nn(-c4ccccc4)c(N)c3c(=O)o2)cc1 | 40* | 81% | 34% | 76* | 10µM* | 7%
COc1ccc(C(=O)c2sc(Nc3ccccc3)nc2N)cc1OC | 1 | ? | ? | -7 | -26% | -20%
Nc1nonc1OCCc1ccccc1 | 12* | 51% | 48% | 36 | 4% | 0%
Cc1ccc(O)c(C(=O)c2coc(=N)c(C(=O)NC(C)C)c2)c1 | -4 | . | ? | -5 | -11% | -8%
COCCCNC(=O)c1c(NC(=O)c2ccco2)n(Cc2ccccc2)c2nc3ccccc3nc12 | 2 | . | ? | -4 | -18% | 12%
Cc1nnc(SCCOc2ccccc2)s1 | 26* | 5% | 25% | 36 | -8% | 1%
CCCCNc1cc(=O)oc2ccccc12 | -1 | ? | ? | 13 | ? | 4%
O=C(CSc1nnnn1C1CCCC1)Nc1ccccc1F | 13* | 109% | 14% | 31* | 5% | 7%
CC(C)[C@@H]1NC(=O)c2cc([N+](=O)[O-])cc(F)c2NCCC[C@@H](C(N)=O)NC(=O)[C@H](CO)NC1=O | -3 | 9.3µM* | 24% | -7 | -8%[8.37 µM] | .
Cn1c(CN2CCCCC2)nc2cc(NC(=O)c3ccccc3Cl)ccc21 | 44* | -11% | ? | 72* | ? | 17%
CCOc1ccc(C2C(C(=O)c3cccs3)=C(O)C(=O)N2CCN2CCOCC2)cc1 (stereo not given) | 28* | 11% | -8% | 25* | -5% | 0%
CCOC(=O)c1ccc(NC(=O)NC2=NCCS2)cc1 | . | . | . | . | . | -6%
O=C(Nc1cc(N2CCOCC2)ncn1)c1ccccc1 | 16* | 5% | 185% | 41 | 17% | 4%
COc1ccc2c(c1)Sc1ccccc1N2 | 31* | ? | -9% | 29 | ? | 16µM*
